Shown is part of a subset that was picked to be rich in hits.
Tg IFNy HTS – T. gondii growth inhibition with IFN-gamma, primary screen, cell-based; Toxoplasma gondii growth in IFN-gamma-treated host cells; hits give low values; activity change, negative = inhibition, % (test concentration not listed); 69,000 compounds, 3.8% hits; AID 1259416, 2018; in the data active = activity change below about -70%, passing the limit was not always enough;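 note: host cells are HeLa cells infected with Toxoplasma gondii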
Of the large screens only hits and unclear results are named; the others gave an inactive call; ! = repeats disagree.

c1cncc(CN2CCO[C@@H]3CN(Cc4ccco4)CC[C@@H]3C2)c1	none
C[CH2][Hg][S]c1ccccc1C(=O)O	Tg IFNy HTS -73!
c1cncc(CN2CC[C@H]3[C@@H]2CCN3Cc2ccoc2)c1	none
CCSc1nc(CC(=O)N2CCCCC2CN2CCOCC2)cs1 (stereo not drawn)	none
c1ccc(O[C@@H]2CC[C@@H]3[C@H]2OCCN3CC2CCOCC2)nc1	none
CNC(=O)CN1CCC12CCN(C(=O)Cc1cccs1)C2 (stereo not drawn)	none
CC(CCc1ccccc1)NC(=O)c1cc2cccnc2n(Cc2ccc(F)cc2)c1=O (stereo not drawn)	none
CC[C@@]1(O)C(=O)OCc2c1cc1n(c2=O)Cc2cc3ccccc3nc2-1	Tg IFNy HTS -88
Cc1cccc2sc(NC(=O)c3cc4cccnc4n(Cc4ccccc4)c3=O)nc12	none
COCCN1CCOCC12CCN(c1cc(OC)ncn1)CC2	none
Cc1noc(C)c1CN1CCC2C1CC(=O)N2c1cnn(C)c1 (stereo not drawn)	none
CN1C2CCC1CC(=NOC(=O)c1ccc(F)cc1)C2	none
CCCc1nc(-c2ccccn2)nc(OC(=O)N(C)C)c1Cc1c(F)cccc1Cl	Tg IFNy HTS -98
C=C[C@H]1CN2CC[C@H]1C[C@@H]2[C@@H](OC(=O)OCC)c1ccnc2ccc(OC)cc12	none
O=C(Nc1ccc(F)cc1F)c1cc2cccnc2n(Cc2ccc(F)cc2)c1=O	none
Cc1ccc(-n2nccn2)c(C(=O)N2CCN(c3nc4cc(Cl)ccc4o3)CC[C@H]2C)c1	none
CC(C)N(C)CC1CCC2(COCCN(Cc3cccnc3)C2)O1 (stereo not drawn)	none
CCCN1C(=O)C(C(=O)/C=C/c2ccc(C)cc2)C2c3ccccc3OC13CCCCC23 (stereo not drawn)	none
CC(C)CCNC(=O)c1cc2cccnc2n(Cc2ccccc2)c1=O	none
Clc1ccc(COC(Cn2ccnc2)c2ccc(Cl)cc2Cl)c(Cl)c1 (stereo not drawn)	Tg IFNy HTS -85!
CC(=O)NC1CCSC1=O (stereo not drawn)	Tg IFNy HTS -78!
CCC1(O)C(=O)OCc2c1cc1n(c2=O)Cc2cc3ccccc3nc2-1 (stereo not drawn)	Tg IFNy HTS -106
COCCN1C[C@H]2CN(Cc3ccncc3)C[C@H]2C1=O	none
CC[C@H]1CN2CCC1C[C@@H]2[C@@H](O)c1ccnc2ccc(OC)cc12 (stereo partly drawn)	Tg IFNy HTS -78!
Cc1oc(-c2ccccc2)nc1CN1C(=O)CN=C(c2ccc(F)cc2)c2c1sc1c2CCC1	none
C[C@]12CCC3C(CC[C@]4(O)C[C@@H](O)CC[C@]34C=O)[C@@]1(O)CCC2C1=CC(=O)OC1 (stereo partly drawn)	Tg IFNy HTS -84!
Oc1cc(Cl)ccc1Oc1ccc(Cl)cc1Cl	Tg IFNy HTS -87
O=C(O)CN1CC2(CCN(Cc3ccncc3)C2)C1	none
CN1CC2(CCCN(Cc3cc(-c4ccccn4)no3)C2)OC1=O (stereo not drawn)	none
O=C(NCCc1ccccc1)c1cc2cccnc2n(Cc2ccc(Cl)cc2)c1=O	none
Cc1cccc(CN2CCC3OCCCC3(COCC3CC3)C2)n1 (stereo not drawn)	none
CC(=O)OC[C@]12CCC(C)=C[C@H]1O[C@@H]1[C@H](O)[C@@H](OC(C)=O)[C@@]2(C)[C@@]12CO2	Tg IFNy HTS -81
O=C(/C=C/c1ccc(Cl)cc1)C1C(=O)NC23CCCCC2C1c1ccccc1O3 (stereo not drawn)	none
CN1CC[C@@H]2C(=O)N(c3ccccc3)CCO[C@@H]2C1	none
OCCN1CCOC2C(COc3ncccn3)CCC21 (stereo not drawn)	none
O=C(Nc1ccc(Cl)cc1)c1cc2cccnc2n(Cc2ccccc2)c1=O	none
O=C(Nc1ccccc1)N1CC2CNC(C2)C1 (stereo not drawn)	none
CC1(C)C(=O)C=C[C@@]2(C)C1C(=O)C(=O)[C@]1(C)C2CC[C@@]2(C)[C@H](c3ccoc3)C[C@H]3O[C@]321 (stereo partly drawn)	Tg IFNy HTS -79
CCCC1C(c2ccccc2)NC(c2ccccc2)CC1(O)c1ccc(F)cc1 (stereo not drawn)	Tg IFNy HTS -97
COc1ccc2c(c1)C1(CCN(C(=O)[C@H](Cc3ccccc3)NC(C)=O)CC1)CC2CC(=O)O (stereo partly drawn)	none
O=S(=O)(NC1CC2(CCN(Cc3ccccn3)C2)C1)C1CC1 (stereo not drawn)	none
Cc1ccc(C(=O)N2CCC(NC(C)Cc3ccccc3F)CC2)cc1 (stereo not drawn)	none
C=CCN1CCN(C)C2(CCN(c3cccnc3)CC2)C1=O	none
c1cnc(N2CCN(CC3CC3)c3ncccc3C2)nc1	none
C=CC1CN2CCC1CC2[C@@H](OC(=O)c1ccc(OC)cc1)c1ccnc2ccccc12 (stereo partly drawn)	none
CCN(CC)CCN1CCO[C@@H]2[C@@H](OCc3cccnc3)CC[C@H]21	none
CCCCC(CC)COC(=O)c1ccccc1C(=O)OCC(CC)CCCC (stereo not drawn)	none
CCOc1ccc(/C=C/C(=O)C2C(=O)NC34CCCCC3C2c2ccccc2O4)cc1OC (stereo not drawn)	Tg IFNy HTS -80
CN1Cc2ccccc2[C@@H]2c3cccc4[nH]cc(c34)C[C@H]21	Tg IFNy HTS -78
CCS(=O)(=O)N1CC[C@@]2(CN(C)C[C@H]2COCc2cccnc2)C1	none
Cc1cc(Cl)ccc1OCC(=O)O	none
CN1CC2CCCC(C1)C2OC(=O)C(O)(c1ccccc1)C1CCCC1 (stereo not drawn)	none
c1cnc(NC2COC3(CCNC3)C2)cn1 (stereo not drawn)	none
CC1CCN(CC(C)(C)CN2C3CCC2CC(O)(c2ccc(F)cc2)C3)CC1 (stereo not drawn)	none
CC(=O)N1C[C@H]2CCCC(N3CCN(c4ncccn4)CC3)[C@@H]2C1 (stereo partly drawn)	none
C[C@@H]1O[C@@H](O[C@H]2CC[C@]3(C=O)C4CC[C@]5(C)[C@@H](C6=CC(=O)OC6)CC[C@]5(O)C4CC[C@]3(O)C2)[C@H](O)[C@H](O)[C@H]1O (stereo partly drawn)	none
C[C@@H]1CN(Cc2cccs2)C[C@]12CCN(c1cccnc1)C2=O	none
COc1cccc2c1C(=O)c1c(O)c3c(c(O)c1C2=O)C[C@@](O)(C(=O)CO)C[C@@H]3O[C@H]1C[C@H](N2CCO[C@H](OC)C2)[C@H](O)[C@H](C)O1	Tg IFNy HTS -81
C[C@@H]1C[C@@H]([C@H](O)CC2CC(=O)NC(=O)C2)C(=O)[C@@H](C)C1	Tg IFNy HTS -79
Cc1cccc(C2=NCC(=O)N(CC(=O)N3CCCCCC3)c3sc4c(c32)CCC4)c1	none
Cc1noc(C)c1CN1CCO[C@H]2CN(CC(C)O)C[C@@H]21 (stereo partly drawn)	none
CCCN1CC2CCC1C2Oc1cccnc1 (stereo not drawn)	none
COCCN1C[C@H]2[C@H](OC)CCN(C(=O)c3ncccn3)[C@H]2C1	none
CNc1ccccc1C(=O)O	none
NC(=O)c1ccccc1NC(=O)c1cc2cccnc2n(Cc2ccccc2F)c1=O	none
CCN1C[C@H]2[C@@H](OC)CCN(C(=O)Cc3ccc(OC)cc3)[C@H]2C1	none
NC(=O)c1ccccc1NC(=O)c1cc2cccnc2n(Cc2ccc(F)cc2)c1=O	none
c1cc(CN2CCOCC3(CNCCO3)C2)ccn1 (stereo not drawn)	none
CC(C)[C@@]1(NC(=O)[C@@H]2C[C@@H]3c4cccc5[nH]cc(c45)C[C@H]3N(C)C2)O[C@@]2(O)[C@@H]3CCCN3C(=O)[C@H](Cc3ccccc3)N2C1=O	none
O=C(O)COc1ccc(Cl)cc1Cl	none
Cc1ccnc(CC(C)N(C)CCc2ccccc2)c1 (stereo not drawn)	none

Assay outcomes from PubChem.
